# Compound activity deposited in PubChem BioAssay by National Center for Advancing Translational Sciences (NCATS).
# KB-3-1 cytotox: kills parental KB-3-1 adenocarcinoma cells. KB-3-1 viability, CellTiter-Glo ATP luminescence, 72 h. Potency, µM (top dose mostly 46.1 µM), hits mostly cytotoxic. 1.4% of 400,000 active; also: potency is read from the fitted curve at half-maximal effect; nearly all actives have a fitted effect of over 60% in size
#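 72 h, 37 °C compound treatment of KB-3-1 parental cells; CellTiter-Glo added, 10 min, luminescence read. Data corrected against DMSO-only plates and normalized before curve fitting.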
# KB-V1 cytotox: KB-V1 MDR subline cytotoxicity; AID 1347076; KB-V1 MDR cells viability, CellTiter-Glo, 72 h; Potency, µM (titrated, usually from 46.1 µM), hits mostly cytotoxic; 3.4% of 400,000 active; also: potency is read from the fitted curve at half-maximal effect; nearly all actives have a fitted effect of over 60% in size
#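 In this primary screen, KB-V1 cells overexpressing P-gp are incubated with library compounds (lowest to highest concentration) for 72 h at 37 degrees C before a luminescent ATP viability read.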
# HT1080-NT tox: kills 2HG-producing HT-1080-NT fibrosarcoma cells; AID 686970; 1.6% of 360,000 active; Potency, µM (doses to about 46.1 µM), for the others: at the top dose activity, negative = less viability, hits mostly cytotoxic; HT-1080-NT fibrosarcoma viability, CellTiter-Glo ATP luminescence, 48 h;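 also: NT is the 2HG producing partner of a matched IDH1 knockdown line; potency is read from the fitted curve at half-maximal effect; 0% = DMSO-treated cells and -100% = media-only wells without cells; nearly all actives have a fitted effect of over 55% in size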
#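 Viability of the 2HG-overproducing fibrosarcoma line after 48 hours of compound exposure at 37 degrees C was determined by luminescence with CellTiter-Glo, and concentration-effect curves were then fitted and categorized.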
# HT1080 IDH1KD tx: HT-1080 IDH1 knockdown cell toxicity (counter line). HT-1080 IDH1 knockdown viability, ATP luminescence, 48 h. Potency, µM (doses to about 46.1 µM), without a hit: at the top dose activity, negative = toxicity, actives largely listed as cytotoxic. 2% of 360,000 active. AID 686971;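 also: potency is read from the fitted curve at half-maximal effect; 0% = DMSO wells and -100% = cell-free medium wells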
#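 Using the IDH1-knockdown HT-1080 line run in the same batch and compound series as the NT line, viability after 48 h at 37 °C was determined by CellTiter-Glo luminescence and expressed as % activity.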
# IL1B secr inh: inflammasome signaling inhibition, IL-1 beta readout; THP-1 LPS/ATP IL-1B secretion, AlphaLISA, 16 h; hits give low values; activity change, % at 57.5 µM; 4.7% of 360,000 active; in the data active = activity change below about -50%; inconclusive = mostly about -30% to -49%
#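 THP-1 cells pretreated 1 hr with compounds (up to 57.5 uM final), then stimulated with LPS (250 ng/mL final) plus ATP (1.25 mM final); secreted IL-1B measured by AlphaLISA after 16 hr, decreased signal indicating inhibition.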
# Numbers without * were called inactive; i = inactive; ? = inconclusive; · = no result shown; [ ] = another dose, or the depositor's remark. Only some compounds are listed: those with a hit (about 8.8% of all), similar ones and a draw of the others. Unless noted, calls follow the shape of the dose curve; as a rule, active = well fitted curve in the direction sought with a large enough effect; inconclusive = small, poorly fitted or top-dose-only effect, or another doubt; inactive = no such curve, though single readings can be large; an effect the other way counts as inactive or inconclusive. Unless noted, % is scaled to controls: 0 for no effect and ±100 for the full control effect.
SMILES,KB-3-1 cytotox,KB-V1 cytotox,HT1080-NT tox,HT1080 IDH1KD tx,IL1B secr inh
CCC(C)NCCCCOc1ccc(Cl)cc1C (stereo not drawn),i,16µM*,?,?,?
CCOC(=O)c1c(NC(=S)N2CCCCC2)sc2c1CCN(C(=O)OCC)C2,i,i,?,?,·
CCC(CO)Nc1ccn2nc(-c3ccccc3)cc2n1 (stereo not drawn),i,i,13%,20%,24
Cc1ccc(Cn2cnc3c(oc4ccccc43)c2=O)cc1,i,i,·,·,·
COc1ccc(CNC(=O)C2CC(c3ccc(F)cc3)=NO2)cc1 (stereo not drawn),i,i,2%,-7%,-2
Cc1ccc(N(Cc2ccc(C(=O)NC3CCCCC3)cc2)S(C)(=O)=O)cc1C,i,?,-19%,1%,4
COc1ccc(CCNCC(O)COc2ccc(OC)cc2C(C)(C)C)cc1 (stereo not drawn),i,i,?,18µM*,-97*
C[n+]1ccc(/C=C/c2c[nH]c3ccc(F)cc23)cc1,8.2µM*,i,-16%,?,31
CCCc1cc(C(=O)N2CCCC(C(=O)c3cccc4ccccc34)C2)n(C)n1 (stereo not drawn),i,?,-5%,-4%,-12
Cc1ccccc1N1C(=O)c2ccccc2C1O (stereo not drawn),i,i,13%,11%,0
COc1ccc(Br)cc1CN1CCN(C(=O)c2ccc(F)cc2)CC1,i,?,-6%,-10%,0
O=C1C(Cc2cccc([N+](=O)[O-])c2)SC(=Nc2ccccc2)N1c1ccccc1 (stereo not drawn),i,21µM*,-1%,0%,17
CCCCn1c(SCC(=O)NCc2ccco2)nc2ccc(N3CCOCC3)cc2c1=O,i,2.1µM*,-29%,?,22
CCOc1ccc(-c2nonc2NC(=O)c2oc3cc(Br)ccc3c2C)cc1,3.7µM*,?,·,·,·
O=C(CN(Cc1cccs1)C(=O)CNS(=O)(=O)c1ccccc1)NC1CCCC1,i,i,11%,5%,0
c1ccc(CNc2ncnc3c2cnn3-c2ccccc2)cc1,5.2µM*,2.6µM*,?,?,41
CC1=CC(=C(c2ccc(N)cc2)c2ccc(N)cc2)C=CC1=N,2.3µM*,?,·,·,·
Cc1ccc(CC2C(=O)N(c3nc(C)cc(C)n3)C(=O)C2C)cc1 (stereo not drawn),i,i,14%,12%,10
OCCN(CCO)c1ncnc2c1sc1nc(N3CCOCC3)c3c(c12)CCCC3,i,i,-18%,-14%,1
CN(C)c1ccc(N=C/C=C2\N(C)c3ccccc3C2(C)C)cc1,?,?,?,?,-89*
COC(=O)c1c(NC(=O)c2ccco2)sc2c1C(C(=O)OC)CC2 (stereo not drawn),i,18µM*,-3%,-19%,-13
CC(C)(C)c1ccc(-c2nnc(SCC(=O)NC3CCS(=O)(=O)C3)n2N)cc1 (stereo not drawn),i,i,-3%,-4%,-7
CCCCOc1ncnc2c1[nH]c1ccc(C)cc12,?,7.3µM*,?,4.6µM*,·
CCC(Sc1nc2sc(C(=O)OC)c(C)c2c(=O)n1N)C(=O)N(CC)CC (stereo not drawn),i,3.7µM*,4%,6%,9
COc1ccc(CCNC(=O)C2CCCN(Cc3nc(-c4ccccc4C)oc3C)C2)cc1OC (stereo not drawn),i,16µM*,-5%,-14%,-4
SMILES,KB-3-1 cytotox,KB-V1 cytotox,HT1080-NT tox,HT1080 IDH1KD tx,IL1B secr inh
CN1CCCN(c2cc(-c3ccc4ccccc4c3)nc3ccnn23)CC1,i,i,?,0%,-22
CN(C)S(=O)(=O)c1cccc(NC(=O)CNc2cccc(S(=O)(=O)N3CCCCC3)c2)c1,?,i,-11%,-16%,13
O=C(O)c1cc([N+](=O)[O-])cc([N+](=O)[O-])c1N1CCN(c2cccc(C(F)(F)F)c2)CC1,?,i,-13%,-1%,-20
O=C(Cc1ccc(Cl)cc1)Nc1ncc([N+](=O)[O-])s1,i,?,?,?,33
COc1ccc2nc(SCCC(=O)O)cc(C)c2c1,i,i,-23%,1%,31
O=C(CN1C2=NCCN2c2ccccc21)C12CC3CC(CC(C3)C1)C2,?,?,21µM*,-1%[9.24 µM],?
OCC#Cc1ncc(C(F)(F)F)cc1Cl,i,i,21µM*,?,5
